Test results as given in PubChem BioAssay (Tox21).
“And” between values parts separate entries of the source, which are not always exact repeats. Equal values may be shown once. Records with an inconclusive call do not appear. Some compounds were tested as several samples or in several runs, with calls that do not always agree. The source made the active and inactive calls. Unless noted, calls come from the whole dose curve; as a rule, active = well fitted curve in the direction sought with a large enough effect in the repeat runs; inconclusive = weak or mixed curves; inactive = no such curve, though single readings can be large; an effect the other way counts as inactive or inconclusive.

Key:
[1] = biological target: Retinoic acid receptor RXR-alpha (Homo sapiens) (UniProt P19793); assay: qHTS assay to identify small molecule agonists of the RXR signaling pathway (AID 1159527; calls by dose curve; note: nearly all actives have a fitted effect of over 35% in size)
Summary of the method: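 GeneBLAzer RXR-alpha-UAS-bla HEK 293T cells in 2% charcoal-stripped FBS medium were exposed to compounds for 16 hr at 37 C in agonist mode. Beta-lactamase reporter read as 460/530 nm FRET ratio after 2 hr substrate loading.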

[2] = qHTS assay to identify small molecule agonists of the RXR signaling pathway - cell viability counter screen (AID 1159529); note: nearly all actives have a fitted effect of over 50% in size; note: potency is the fitted concentration of half-maximal effect; for activity change, negative = cytotoxicity: series mostly up to about 77 µM
Summary of the method: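 RXR-alpha-UAS-bla HEK 293T cells in medium with 2% charcoal-stripped FBS were pre-incubated 5 hr, then compound-treated 16 hr at 37 C. Viability was read by CellTiter-Glo luminescence in the same wells as the beta-lactamase assay, with tetraoctyl ammonium bromide as positive control.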

[3] = qHTS assay to identify small molecule antagonists of the retinoid acid receptor (RAR) signaling pathway - cell viability counter screen (AID 1159551); note: nearly all actives have a fitted effect of over 35% in size
Summary of the method: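 Cytotoxicity counter screen: ATP content quantified by CellTiter-Glo luminescence in C3RL4 cells treated 6 hr at 37 C with compound and retinol (1 uM final). Cells plated at 1,000/well and cultured overnight before dosing.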

[4] = qHTS assay to identify small molecule antagonists of the retinoic acid receptor (RAR) signaling pathway (AID 1159552; note: nearly all actives have a fitted effect of over 50% in size)
Summary of the method: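 Retinol signaling pathway inhibitors screened in C3RL4 RARE-luciferase reporter cells seeded overnight at 37 C, then compounds added with 1 uM (final) retinol as pathway substrate. After 6 hr at 37 C, luciferase luminescence read after 30 min at room temperature.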

[5] = qHTS assay to identify small molecule agonists of the retinoic acid receptor (RAR) signaling pathway (AID 1159553)
Summary of the method: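 Luminescence was measured 30 min after luciferase reagent addition at room temperature. Before that, C3RL4 reporter cells (1,000 per well, plated overnight) were treated with compound for 6 hr at 37 C and 5% CO2.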

[6] = qHTS assay to identify small molecule antagonists of the estrogen related receptor (ERR) signaling pathway from Tox21 library - cell viability counter screen (AID 1224834); note: nearly all actives have a fitted effect of over 30% in size; note: potency is the fitted concentration of half-maximal effect
Summary of the method: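 CellTiter-Fluor fluorescence, read after 30 min at 37 C, measures viability of ERR cells. Cells plated at 2,000/well and incubated 6 h before pin-tool compound addition, then exposed 17.5 hours at 37 C.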

[7] = qHTS assay to identify small molecule agonists of the constitutive androstane receptor (CAR) signaling pathway - cell viability counter screen (AID 1224836); note: series mostly up to about 92 µM; nearly all actives have a fitted effect of over 45% in size
Summary of the method: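 HepG2 cells stably carrying hCAR and a CYP2B6-2.2kb reporter; 15-concentration compounds plus PK11195 (final 0.75 uM), 23 hr at 37 C/5% CO2. Viability read by CellTiter-Fluor fluorescence.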

[8] = qHTS assay to identify small molecule antagonists of the constitutive androstane receptor (CAR) signaling pathway - cell viability counter screen (AID 1224837); note: series mostly up to about 92 µM; nearly all actives have a fitted effect of over 45% in size
Summary of the method: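 Cytotoxicity counter-screen: CellTiter-Fluor fluorescence after 23 h compound exposure (15-point qHTS) in double-stable HepG2-CYP2B6-hCAR cells, with 50 nM CITCO added.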

[9] = biological target: Nuclear receptor subfamily 1 group I member 3 (Homo sapiens) (UniProt Q14994); assay: qHTS assay to identify small molecule antagonists of the constitutive androstane receptor (CAR) signaling pathway (AID 1224838);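 note: HepG2 cells stably expressing hCAR with CYP2B6 luciferase reporter stimulated by CITCO; nearly all actives have a fitted effect of over 40% in size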
Summary of the method: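 Antagonism measured as luciferase signal (ONE-Glo, 30 min, room temperature) in CAR-stimulated cells: HepG2-CYP2B6-hCAR double-stable line exposed 24 hr at 37 C to compound in a 15-point series plus 50 nM CITCO.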

[10] = biological target: Nuclear receptor subfamily 1 group I member 3 (Homo sapiens) (UniProt Q14994); assay: qHTS assay to identify small molecule agonists of the constitutive androstane receptor (CAR) signaling pathway (AID 1224839); note: nearly all actives have a fitted effect of over 15% in size; note: potency is the fitted concentration of half-maximal effect;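 for activation: HepG2 cells stably carrying human CAR and a CYP2B6 luciferase reporter; series mostly up to about 92 µM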
Summary of the method: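 HepG2 cells stably co-transfected with hCAR and a CYP2B6-2.2kb luciferase reporter; compounds at 15 concentrations with 0.75 uM PK11195 present. After 24 hr at 37 C, luciferase read by ONE-Glo luminescence.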

[11] = qHTS assay to identify small molecule antagonists of the estrogen related receptor signaling pathway with the pleiotropic PPARgamma coactivator (PGC) from Tox21 10K library - cell viability counter screen (AID 1224840; active = well fitted cell-killing curve with a large enough effect in the repeat runs, not every such curve was filed as active; note: nearly all actives have a fitted effect of over 40% in size)
Summary of the method: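 Counter-screen for cytotoxicity: after 17.5 h compound exposure at 37 C, CellTiter-Fluor reagent added to PGC/ERR cells for 30 min and fluorescence read. Cells were seeded at 2,000 per well 6 h before dosing.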

[12] = qHTS assay to identify small molecule antagonists of the estrogen related receptor signaling pathway with the pleiotropic PPARgamma coactivator (PGC) from Tox21 10K library (AID 1224841; call rule not given here; note: actives are mostly falling curves and most rising ones were filed inactive; nearly all actives have a fitted effect of over 50% in size; note: potency is the fitted concentration of half-maximal effect; for activity, negative = inhibition: series mostly up to about 92 µM)
Summary of the method: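 Luminescence (One-Glo, 30 min at room temperature) after 18 h compound treatment at 37 C of PGC/ERR reporter cells plated at 2,000 cells/well and settled 6 h beforehand.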

[13] = qHTS assay to identify small molecule agonists of the estrogen related receptor signaling pathway with the pleiotropic PPARgamma coactivator (PGC) from Tox21 10K library (AID 1224842); note: nearly all actives have a fitted effect of over 15% in size
Summary of the method: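 Luminescence from One-Glo (30 min, room temperature) measured after PGC/ERR cells had 18 h at 37 C with pinned compound (23 nL in DMSO). Cells had been seeded at 2,000 per well and pre-incubated 6 h.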

[14] = qHTS assay to identify small molecule antagonists of the estrogen related receptor (ERR) signaling pathway - cell viability counter screen (AID 1224818);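 note: series mostly up to about 46 µM; viability measured after 17.5 h of compound exposure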
Summary of the method: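 Cytotoxicity counter screen: fluorescence from CellTiter-Fluor, added after 17.5 h compound exposure at 37 C and read 30 min later. ERR cell line seeded at 2,000 cells/well, preincubated 6 h before dosing.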

[15] = qHTS assay to identify small molecule antagonists of the estrogen related receptor (ERR) signaling pathway (AID 1224819; note: series mostly up to about 46 µM; nearly all actives have a fitted effect of over 50% in size)
Summary of the method: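 LOPAC library screened for antagonism as reduced One-Glo luminescence in ERR reporter cells (2,000/well). Compounds were added after 6 h pre-incubation and left 18 h at 37C; reading followed a 30 min room-temperature reagent step.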

[16] = qHTS assay to identify small molecule agonists of the estrogen related receptor (ERR) signaling pathway (AID 1224820)
Summary of the method: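 After 6 h plating (2,000 cells/well) and 18 h compound treatment at 37 C, ERR cells were lysed with One-Glo and luminescence read after 30 min at room temperature.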

[17] = tested on: estrogen-related receptor alpha (ERRalpha) with PGC-1alpha coactivator, human; assay: qHTS assay to identify small molecule antagonists of the estrogen related receptor signaling pathway with the pleiotropic PPARgamma coactivator (PGC) (AID 1224821; calls by dose curve)
Summary of the method: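 Luminescence from One-Glo luciferase reagent (30 min, room temperature) measured after 18 h compound treatment at 37 °C. Cells carry the PGC/ERR reporter and were seeded 6 h prior to dosing.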

[18] = qHTS assay to identify small molecule antagonists of the estrogen related receptor signaling pathway with the pleiotropic PPARgamma coactivator (PGC) cell viability counter screen (AID 1224822; note: series mostly up to about 46 µM)
Summary of the method: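 Viability counter-screen read by fluorescence intensity after 30 min with CellTiter-Fluor at 37 C; PGC/ERR reporter cells were exposed to compounds for 17.5 h at 37 C following a 6 h preincubation.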

[19] = qHTS assay to identify small molecule agonists of the estrogen related receptor signaling pathway with the pleiotropic PPARgamma coactivator (PGC) (AID 1224823)
Summary of the method: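 Luminescence from One-Glo reagent (30 min, room temperature) was read after 18 h compound treatment at 37 C of PGC/ERR cells plated 6 h beforehand; compounds delivered in DMSO by pin tool.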

[20] = biological target: Luciferin 4-monooxygenase (Photinus pyralis) (UniProt P08659); assay: qHTS assay to identify small molecule inhibitors of firefly luciferase (AID 1224835); note: nearly all actives have a fitted effect of over 25% in size; note: potency is the fitted concentration of half-maximal effect; for activity change, negative = inhibition: series mostly up to about 120 µM
Summary of the method: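 Inhibition of purified Photinus luciferase is measured by luminescence. Substrate levels (D-luciferin, ATP) sit at their KM values. Each compound is tested in a concentration series.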
% is set by controls: 0 for no effect and ±100 for the full control effect.

Chain of Retinoic acid receptor RXR-alpha (Homo sapiens) (P19793 whole entry, looked up): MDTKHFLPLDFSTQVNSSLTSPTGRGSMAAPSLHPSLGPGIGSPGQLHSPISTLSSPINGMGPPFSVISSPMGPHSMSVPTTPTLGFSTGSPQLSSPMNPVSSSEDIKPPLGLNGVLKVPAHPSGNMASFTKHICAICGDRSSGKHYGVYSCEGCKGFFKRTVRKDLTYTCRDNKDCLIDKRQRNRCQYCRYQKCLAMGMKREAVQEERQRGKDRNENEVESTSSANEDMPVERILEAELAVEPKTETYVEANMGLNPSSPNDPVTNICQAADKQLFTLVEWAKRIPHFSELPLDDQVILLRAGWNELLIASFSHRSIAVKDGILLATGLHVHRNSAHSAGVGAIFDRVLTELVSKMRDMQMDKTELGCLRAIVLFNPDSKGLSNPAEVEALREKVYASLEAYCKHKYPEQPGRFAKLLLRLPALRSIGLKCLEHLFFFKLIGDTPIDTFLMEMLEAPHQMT
Chain of Luciferin 4-monooxygenase (Photinus pyralis) (P08659 whole entry, looked up): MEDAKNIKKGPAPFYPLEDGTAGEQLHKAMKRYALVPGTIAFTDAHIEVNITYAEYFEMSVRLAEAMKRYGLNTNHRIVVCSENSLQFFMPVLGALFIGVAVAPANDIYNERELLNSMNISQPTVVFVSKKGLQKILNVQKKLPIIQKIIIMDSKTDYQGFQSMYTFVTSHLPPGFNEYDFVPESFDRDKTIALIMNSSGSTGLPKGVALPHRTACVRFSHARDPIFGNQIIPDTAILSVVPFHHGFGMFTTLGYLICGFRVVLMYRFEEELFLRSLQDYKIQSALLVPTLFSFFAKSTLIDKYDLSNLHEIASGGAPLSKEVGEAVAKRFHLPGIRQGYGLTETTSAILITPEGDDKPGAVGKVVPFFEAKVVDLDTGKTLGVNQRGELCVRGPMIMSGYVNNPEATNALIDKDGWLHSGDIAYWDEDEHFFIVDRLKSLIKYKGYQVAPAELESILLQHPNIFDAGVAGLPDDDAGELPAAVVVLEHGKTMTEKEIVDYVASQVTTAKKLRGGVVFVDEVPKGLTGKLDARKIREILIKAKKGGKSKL
Chain of Nuclear receptor subfamily 1 group I member 3 (Homo sapiens) (Q14994 whole entry, looked up): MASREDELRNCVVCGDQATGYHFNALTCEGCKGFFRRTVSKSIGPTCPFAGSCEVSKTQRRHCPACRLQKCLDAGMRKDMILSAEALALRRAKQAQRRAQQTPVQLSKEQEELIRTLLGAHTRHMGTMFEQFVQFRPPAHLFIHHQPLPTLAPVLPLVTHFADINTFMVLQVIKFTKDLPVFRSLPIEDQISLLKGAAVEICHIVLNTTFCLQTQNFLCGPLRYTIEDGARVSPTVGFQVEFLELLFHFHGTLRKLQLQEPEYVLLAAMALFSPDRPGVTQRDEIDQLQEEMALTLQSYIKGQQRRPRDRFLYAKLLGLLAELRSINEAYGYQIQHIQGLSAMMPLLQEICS

Cc1c(O)cccc1O
inactive: Potency [1] | Potency [2] | outcome [3] | Potency [4] | Potency [5] | Potency [6] | Potency [7] | Potency [8] | Potency [9] | Potency [10] | Potency [11] | Potency [12] | outcome [13]

COC(=O)C1=C(C)NC(C)=C(C(=O)OC)C1c1ccccc1[N+](=O)[O-]
40 µM (active) and inactive: Potency [20]
27.6 µM (active) and inactive: Potency [2]
54.5 µM (active) and inactive: Potency [6]
inactive: Potency [1] | outcome [3] | Potency [4] | outcome [14] | outcome [15] | outcome [16] | outcome [17] | outcome [18] | outcome [19] | Potency [7] | Potency [8] | Potency [11] | Potency [12] | outcome [13]

CCN1CCC[C@H]1CNC(=O)c1c(O)c(Cl)cc(Cl)c1OC
inactive: Potency [1] | Potency [2] | outcome [3] | Potency [4] | outcome [18] | Potency [6] | Potency [7] | Potency [8] | Potency [9] | Potency [10]

CC1=CC(C)C(C=O)CC1 (stereo unspecified)
inactive: Potency [1] | Potency [2] | outcome [3] | Potency [4] | Potency [5] | Potency [6] | Potency [7] | Potency [8] | Potency [9] | Potency [10] | Potency [11] | Potency [12] | outcome [13]

O=Cc1cccc([N+](=O)[O-])c1
active: Potency [12] 24.2 µM
inactive: Potency [1] | Potency [2] | outcome [3] | Potency [4] | Potency [5] | Potency [6] | Potency [7] | Potency [8] | Potency [9] | Potency [10] | outcome [13]

C[C@](N)(Cc1ccc(O)cc1)C(=O)O
inactive: activation [1] 8.62% [at 6.98 µM] | activity change, negative = cytotoxicity [2] 10.7% [at 6.97 µM] | activity change, negative = cytotoxicity [3] 0.103% [at 8.39 µM] | activity, negative = inhibition [4] -1.72% [at 8.39 µM] | outcome [15] | outcome [16] | outcome [17] | outcome [18] | outcome [19] | viability change, negative = cytotoxic [6] 1.82% [at 8.39 µM] | activity change, negative = inhibition [20] 0.0392% [at 10.5 µM] | viability change, negative = cytotoxic [7] 11.1% [at 8.39 µM] | activity change, negative = cytotoxicity [8] 2.5% [at 8.39 µM] | activity, negative = inhibition [12] -1.66% [at 8.39 µM] | activation [13] -0.549% [at 8.39 µM]

COc1ccccc1OCC(O)CN1CCN(CC(=O)Nc2c(C)cccc2C)CC1 (stereo unspecified)
inactive: Potency [1] | Potency [2] | outcome [3] | Potency [4] | outcome [18] | Potency [6] | Potency [20] | Potency [7] | Potency [8] | Potency [9] | Potency [10]

CCCCCCCCS(=O)(=O)Cl
inactive: Potency [1] | Potency [2] | outcome [3] | Potency [4] | Potency [5] | Potency [6] | Potency [7] | Potency [8] | Potency [9] | Potency [10] | Potency [11] | Potency [12] | outcome [13]

CC(C)(C)NCCNC(C)(C)C
inactive: Potency [1] | Potency [2] | outcome [3] | Potency [4] | Potency [5] | Potency [6] | Potency [7] | Potency [8] | Potency [9] | Potency [10] | Potency [11] | Potency [12] | outcome [13]

NCCc1cnc[nH]1
inactive: Potency [1] | Potency [2] | outcome [3] | Potency [4] | outcome [18] | Potency [6] | Potency [7] | Potency [8] | Potency [9]

O=C(O)CCCl
inactive: Potency [1] | Potency [2] | outcome [3] | Potency [4] | Potency [5] | Potency [6] | Potency [7] | Potency [8] | Potency [9] | Potency [10] | Potency [11] | Potency [12] | outcome [13]

CN1CCCC1
inactive: Potency [1] | Potency [2] | outcome [3] | Potency [4] | Potency [5] | Potency [6] | Potency [7] | Potency [8] | Potency [9] | Potency [10] | Potency [11] | Potency [12] | outcome [13]

N=C(N)c1ccccc1
inactive: Potency [1] | Potency [2] | outcome [3] | Potency [4] | outcome [18] | Potency [6] | Potency [20] | Potency [7] | Potency [8] | Potency [9] | Potency [10]

C[C@H](NC(CCc1ccccc1)C(=O)O)C(=O)N1CCC[C@H]1C(=O)O (stereo partly specified)
inactive: Potency [1] | Potency [2] | outcome [3] | Potency [4] | outcome [15] | outcome [16] | outcome [17] | outcome [18] | outcome [19] | Potency [6] | Potency [20] | Potency [7] | Potency [8] | Potency [9] | Potency [10] | Potency [11] | Potency [12]

Nc1nc2c(ncn2COC(CO)CO)c(=O)[nH]1
inactive: Potency [1] | Potency [2] | outcome [3] | Potency [4] | outcome [18] | Potency [6] | Potency [7] | Potency [8] | Potency [9] | Potency [10] | Potency [11]

C=C(C)C(=O)OCCCCCCCC(C)C
inactive: Potency [1] | Potency [2] | outcome [3] | Potency [4] | Potency [6] | Potency [20] | Potency [7] | Potency [8] | Potency [9] | Potency [10] | Potency [11] | Potency [12]

C/C=C(\C)C#N
inactive: Potency [1] | Potency [2] | outcome [3] | Potency [4] | Potency [6] | Potency [7] | Potency [8] | Potency [9] | Potency [10] | Potency [12]

O=c1cc(CO)occ1O
inactive: Potency [1] | Potency [2] | outcome [3] | Potency [4] | Potency [6] | Potency [20] | Potency [7] | Potency [8] | Potency [9] | Potency [10] | Potency [11] | Potency [12] | outcome [13]

CC(C)(C)c1ccc(O)c(O)c1
inactive: Potency [2] | outcome [18] | Potency [7] | Potency [8] | Potency [9]
active: Potency [20] 32.8 µM and 22.4 µM | Potency [10] 63.2 µM and 24.3 µM

FC1(F)C(F)(F)C(F)(F)C2(F)C(F)(F)C(F)(F)C(F)(F)C(F)(F)C2(F)C1(F)F (stereo unspecified)
inactive: Potency [1] | Potency [2] | outcome [3] | Potency [4] | Potency [6] | Potency [20] | Potency [7] | Potency [8] | Potency [9] | Potency [10] | Potency [11] | Potency [12] | outcome [13]
